Compounds with a hit are over-represented: about 12% of the library has one in this group of screens.
JMJD2A Tudor: blocks the human JMJD2A Tudor domain; O75164; AlphaScreen JMJD2A-Tudor / H3K4me3 peptide binding; Potency, µM (series often up to 114 µM), without a hit: at the top dose activity change, negative = inhibition, hits mostly inhibitors; 4.4% of 390,000 active; AID 504339; further: on the % scale 0 is the no-effect control and ±100 the full control effect; nearly all actives have a fitted effect of over 50% in size
Sfp inh: Sfp phosphopantetheinyl transferase inhibition; 3.5% of 310,000 active; Q9F4F7; Potency, µM, for inactives: largest response in the series, negative = inhibition, usual class: inhibitors; Biochemical Sfp PPTase activity, qHTS;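 further: the enzyme is Sfp with the accession as filed and its product quenches rhodamine fluorescence; 0% = enzyme reaction without inhibitor and -100% = no enzyme wells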
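Reaction rates are the 30-min fluorescence difference (ex 525, em 598 nm) in wells containing 15 nM Sfp, 5 uM rhodamine-CoA and 12.5 uM BHQ-2-YbbR at pH 7.6 with 10 mM MgCl2.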
BAZ2B block: inhibitors of human BAZ2B bromodomain | Potency, µM (doses to about 114 µM), inactives show top-dose activity change, negative = inhibition, actives largely listed as inhibitors | 4.4% of 360,000 active | AlphaScreen BAZ2B-H3K14Ac peptide displacement; further: on the % scale 0 is the no-effect control and ±100 the full control effect; nearly all actives have a fitted effect of over 60% in size
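BAZ2B 50 nM plus b-H3(5-23)K14Ac 50 nM, PBS pH 7.4/0.01% Tween-20, 30 min RT; compound added (max 110 uM), 30 min RT; streptavidin donor/Ni-chelate acceptor beads 10 ug/mL final, 20 min dark; AlphaScreen read.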
G9a block: inhibitors of human histone lysine methyltransferase G9a; 8.8% of 350,000 active; G9a H3K9 monomethylation, AlphaScreen, 2 h; Q96KQ7; Potency, µM (top dose mostly 102 µM), without a hit: at the highest dose activity, negative = inhibition, most hits filed as inhibitors; AID 504332; further: on the % scale 0 is the no-effect control and ±100 the full control effect; nearly all actives have a fitted effect of over 75% in size
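G9a (20 nM) preincubated 15 min RT with compounds, then 500 nM biotinylated H3K9 peptide and 20 uM SAM added; 2 h RT reaction. Monomethyl-H3K9 product detected by AlphaScreen with anti-H3K9me1 antibody, streptavidin donor and anti-rabbit IgG acceptor beads.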
HP1b chromo inh: blocks HP1-beta chromodomain binding to methylated histone tails; 0.56% of 390,000 active; Potency, µM (highest dose often 114 µM), for inactives: at the highest dose activity change, negative = inhibition, actives largely listed as inhibitors; P83916; AlphaScreen HP1-beta / biotin-H3K9me3 peptide binding; AID 540317; further: nearly all actives have a fitted effect of over 70% in size
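HP1-beta protein (50 nM final) preincubated 30 min at room temperature with biotinylated H3(1-18)K9me3 peptide (50 nM) in PBS pH 7.4, 0.01% Tween-20, then compound added for 30 min. AlphaScreen streptavidin donor/nickel chelate acceptor beads (10 ug/mL final), 30 min dark, luminescence read.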
* marks the source's active call; other numbers are inactive results; [ ] = dose if it differs, or a comment. The call rests on the fitted dose curve; in most records, active means well fitted curve in the direction sought with a large enough effect; inconclusive means small, poorly fitted or top-dose-only effect, or another doubt; inactive means no such curve, though single readings can be large; an effect the other way counts as inactive or inconclusive. Potency means the concentration at half of the fitted maximal effect.

`Cc1ccc(C2NC(=O)c3c(sc4c3CCN(C)C4)N2)o1` (centres undefined) gave JMJD2A Tudor -32%, Sfp inh inconclusive, BAZ2B block 4%, G9a block 26%[59 µM] and HP1b chromo inh 13%.
`CCn1c(CSCc2ccc(F)cc2)nnc1SCC(=O)NCc1ccccc1` gave JMJD2A Tudor -16%, Sfp inh 0%, BAZ2B block 11%, G9a block -11%[12.7 µM] and HP1b chromo inh 50%.
CN(c1ccc(Cl)cc1)c1cc(=O)n(C)c2ccccc12 was read as JMJD2A Tudor 24%, Sfp inh -13%, BAZ2B block 46%, G9a block 28% and HP1b chromo inh 77%.
For O=C(c1cccc(C(F)(F)F)c1)N1CCc2c([nH]c3ccccc23)C1C(F)(F)F (centres undefined) the results were JMJD2A Tudor -29%, Sfp inh 21%, BAZ2B block -22%, G9a block -1% and HP1b chromo inh 23%.
For COc1ccc(NC(=S)N(CCc2c(C)[nH]c3ccc(C)cc23)Cc2ccco2)cc1 the results were JMJD2A Tudor inconclusive, Sfp inh 19%, BAZ2B block inconclusive, G9a block 79µM* and HP1b chromo inh -10%.
For CCN(CC)CCNC(=O)c1ccc(NC(=O)c2cccc(S(=O)(=O)Nc3ccc(C)cc3)c2)cc1 the results were JMJD2A Tudor -22%, Sfp inh 40µM*, BAZ2B block -17%, G9a block inconclusive and HP1b chromo inh 22%.
For N#Cc1c2n(c(=S)n(-c3ccccc3)c1=O)CCCCC2 the results were JMJD2A Tudor -10%, Sfp inh 1%, BAZ2B block -15%, G9a block -3% and HP1b chromo inh 73%.
For CCc1sc(C(=O)NCc2ccco2)cc1Br the results were JMJD2A Tudor -21%, Sfp inh -5%, BAZ2B block inconclusive, G9a block 56µM* and HP1b chromo inh 26%.
`CCN(CC(=O)Nc1ccc(NC(C)=O)cc1)C(=O)c1cccnc1Sc1ccc(C)c(C)c1` gave JMJD2A Tudor -20%, BAZ2B block 4%, G9a block 50µM* and HP1b chromo inh -3%.
For Cc1c(Cl)sn(-c2ccc(Cl)cc2)c1=O the results were JMJD2A Tudor 3.2µM*, Sfp inh 0.71µM*, BAZ2B block 40µM*, G9a block 0.71µM* and HP1b chromo inh inconclusive.
Screening N#C/C(=C/c1ccc(F)cc1)C(N)=S returned JMJD2A Tudor -8%, Sfp inh 35µM*, BAZ2B block -15%, G9a block 5.6µM* and HP1b chromo inh -4%.
`Cc1cccnc1NC(=O)CN1C(=O)COc2ccc(Cl)cc21` gave JMJD2A Tudor 0%, Sfp inh 10%, BAZ2B block 56µM*, G9a block 21% and HP1b chromo inh 46%.
Screening Cc1cc(C)cc(NC(=O)CSc2nc(-c3cccc(Cl)c3)nc3c2Cc2c(CO)cnc(C)c2O3)c1 returned JMJD2A Tudor 8%, BAZ2B block 50µM*, G9a block 1%[59 µM] and HP1b chromo inh 49%.
For O=C(CN1C(=O)NC2(CCCCC2)C1=O)NNC(=O)C1CC1 the results were JMJD2A Tudor -4%, BAZ2B block 1%, G9a block 14%[12.7 µM] and HP1b chromo inh 10%.
Screening CCOc1cccc(C2C(C(=O)c3ccco3)=C(O)C(=O)N2Cc2ccncc2)c1 (centres undefined) returned JMJD2A Tudor inconclusive, Sfp inh -23%, BAZ2B block -8%, G9a block 35µM* and HP1b chromo inh 19%.
For CC(C)NC(=O)c1ccc2c(=O)n(CC3CCCO3)c(=S)[nH]c2c1 (centres undefined) the results were JMJD2A Tudor inconclusive, Sfp inh -18%, BAZ2B block 9%, G9a block 124%[59 µM] and HP1b chromo inh 27%.
C/C(=N\NC(N)=S)C1(C)CC2(CC(C)(C)OC2=O)C(=O)O1 (centres undefined) was read as JMJD2A Tudor -7%, Sfp inh -15%, BAZ2B block 3%, G9a block 11% and HP1b chromo inh 10%.
Screening Cc1cc(C)nc(N2CCCC(C(=O)NC3CC3)C2)n1 (centres undefined) returned JMJD2A Tudor 6%, Sfp inh 10%, BAZ2B block 0%, G9a block 3% and HP1b chromo inh 15%.
Screening CN1/C(=N\O)c2cccc3cccc1c23 returned JMJD2A Tudor 17%, Sfp inh -24%, BAZ2B block 4%, G9a block 32µM* and HP1b chromo inh -13%.
For CCCOc1ccc(C2C(C(=O)c3ccc(C)o3)=C(O)C(=O)N2Cc2ccco2)cc1 (centres undefined) the results were JMJD2A Tudor -29%, Sfp inh inconclusive, BAZ2B block inconclusive, G9a block 50µM* and HP1b chromo inh 7%.
CCOC(=O)c1cccc(NC(=O)c2cnn(-c3ccccc3)c2-n2cccc2)c1 was read as JMJD2A Tudor -22%, BAZ2B block -9%, G9a block -11%[59 µM] and HP1b chromo inh -4%.
`Cc1ccc(N2CC(C(=O)NCCc3ccc(S(N)(=O)=O)cc3)CC2=O)cc1` (centres undefined) gave JMJD2A Tudor -11%, Sfp inh 6%, BAZ2B block 11%, G9a block inconclusive and HP1b chromo inh 25%.
Screening O=C(N/N=C\c1ccc(Cl)s1)c1ccc(Cn2cccn2)o1 returned JMJD2A Tudor 50µM*, Sfp inh -1%, BAZ2B block 8%, G9a block 10%[59 µM] and HP1b chromo inh -10%.
`CCOC(=O)CNC(=S)N(CCCN1CCCCCC1)Cc1cccs1` gave JMJD2A Tudor -10%, Sfp inh -23%, BAZ2B block 5%, G9a block 11% and HP1b chromo inh 49%.
CC(=O)OCc1c(C(F)(F)F)nn(C)c1Sc1ccccc1 was read as JMJD2A Tudor 36%, Sfp inh 5%, BAZ2B block 51%, G9a block 125% and HP1b chromo inh 107%.
For Cc1ccnc(Nc2nc(-c3ccc(O)cc3)cs2)c1 the results were JMJD2A Tudor inconclusive, Sfp inh 4%, BAZ2B block inconclusive, G9a block inconclusive and HP1b chromo inh -14%.
Screening Cc1cc(C)cc(OCC(=O)N2CCC(c3nc4ccccc4s3)CC2)c1 returned JMJD2A Tudor -11%, BAZ2B block 1%, G9a block -4%[59 µM] and HP1b chromo inh 59%.
Screening O=C(CCN1CCCC1Cc1ccccc1)c1ccc2c(c1)OCCO2 (centres undefined) returned JMJD2A Tudor 89µM*, Sfp inh 50µM*, BAZ2B block inconclusive, G9a block 2.8µM* and HP1b chromo inh inconclusive.
Cc1ccc(-c2nc3ccccc3[nH]2)cc1NC(=O)/C=C/c1ccco1 was read as JMJD2A Tudor inconclusive, Sfp inh 50µM*, BAZ2B block 50µM*, G9a block -6%[2.33 µM] and HP1b chromo inh -21%.
For COC(=O)C(O)(CC(=O)Nc1cc(OC)c(OC)c(OC)c1)C(F)(F)F (centres undefined) the results were JMJD2A Tudor 0%, Sfp inh -1%, BAZ2B block -1%, G9a block -15%[59 µM] and HP1b chromo inh 15%.

High-throughput results from PubChem BioAssay.
